Assay outcomes as filed in PubChem BioAssay.
Hits are enriched below; roughly 8.2% of the tested compounds scored in any of these assays.
SW480 rereplic = A quantitative high throughput screen for small molecules that induce DNA re-replication in SW480 colon adenocarcinoma cells. SW480 DNA re-replication, Hoechst DNA content imaging, 48 h. Potency, µM (highest dose often 46.1 µM), for inactives: at the top dose re-replication activation, actives largely listed as activators. 340,000 compounds, 1.8% hits; further: % of control where 0% means no effect; nearly all actives have a fitted effect of over 55% in size
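Hoechst fluorescence of nuclei (405 nm excitation, 500-530 nm emission) measured by plate-scanning imager after 48 hr compound exposure at 37 C; re-replication scored as increased number of nuclei with elevated intensity.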
MCF10A rerep = A quantitative high throughput screen for small molecules that induce DNA re-replication in MCF 10a normal breast cells; AID 624296, 2012; MCF 10A DNA re-replication, Hoechst nuclear intensity, 48 h; Potency, µM (titrated, usually from 46.1 µM), for the others: top-dose activity, positive = re-replication, most hits filed as activators; 350,000 compounds, 2.9% hits; further: % of control where 0% means no effect; nearly all actives have a fitted effect of over 50% in size
ELG1 repair inh = qHTS screen for small molecules that inhibit ELG1-dependent DNA repair in human embryonic kidney (HEK293T) cells expressing luciferase-tagged ELG1; HEK293T ELG1-luciferase reporter, luminescence, 16 h; DNA damage induced by 5-fluorouridine; Potency, µM (highest dose often 46.1 µM), inactives show top-dose activity change, negative = inhibition, hits mostly inhibitors; 330,000 compounds, 2.3% hits; further: on the % scale 0 is the no-effect control and ±100 the full control effect; nearly all actives have a fitted effect of over 55% in size
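Reporter activity after DNA damage by 5-fluorouridine is monitored. Compound-treated cells incubate 16 hr at 37 °C, then ONE-Glo is added for 30 min before luminescence reading.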
KB-3-1 cytotox = qHTS assay for MDR1-selective chemotherapeutics: Primary screen using the parental adenocarcinoma cell KB-3-1; KB-3-1 viability, CellTiter-Glo ATP luminescence, 72 h; AID 1347075, 2019; Potency, µM (series often up to 46.1 µM), most hits filed as cytotoxic; 400,000 compounds, 1.4% hits; further: on the % scale 0 is the no-effect control and ±100 the full control effect; nearly all actives have a fitted effect of over 60% in size
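Here the drug-naive KB-3-1 line serves as comparator for MDR sub-line selectivity; cells received compound titrations, 72 h at 37 °C, then CellTiter-Glo readout.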
KB-V1 cytotox = qHTS assay for MDR1-selective chemotherapeutics: Primary screen using the drug-selected MDR subline cells KB-V1; 400,000 compounds, 3.4% hits; Potency, µM (titrated, usually from 46.1 µM), usual class: cytotoxic; KB-V1 MDR cells viability, CellTiter-Glo, 72 h; further: on the % scale 0 is the no-effect control and ±100 the full control effect; nearly all actives have a fitted effect of over 60% in size
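Readout: CellTiter-Glo luminescence, 10 min after addition. Cells: KB-V1 MDR subline, 72 h at 37 degrees C with compound. Analysis: corrected, normalized data fitted to concentration-effect curves.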
* = called active by the depositor; i = inactive; ? = inconclusive; . = not tested or not shown. The call rests on the fitted dose curve; in most records, active means well fitted curve in the direction sought with a large enough effect; inconclusive means small, poorly fitted or top-dose-only effect, or another doubt; inactive means no such curve, though single readings can be large; an effect the other way counts as inactive or inconclusive. Potency means the concentration at half of the fitted maximal effect.

SMILES | SW480 rereplic | MCF10A rerep | ELG1 repair inh | KB-3-1 cytotox | KB-V1 cytotox
CCN1Cc2c(/C=C/c3ccccc3)nc3ccc(OC)cc3c2N(c2cccc(Cl)c2)C1 | 27.6% | 25.9µM* | ? | ? | i
CCN(C(=S)Nc1cccc2ccccc12)c1ccccc1 | . | . | . | i | i
CCOc1ccc2oc(C(=O)OCC(=O)NC3CCCCC3)c(C)c2c1 | -6.4% | -3.7% | 19.8% | i | i
CCOC(=O)C1=CCN(S(=O)(=O)c2ccc(C)cc2)C1c1cccc(Br)c1 (stereo unspecified) | . | . | . | i | i
COc1ccc(Nc2nc3ccccc3n3nnnc23)cc1 | 3.5% | 8.5% | 0.0% | i | 5.8µM*
Cc1nc(NCc2ccco2)[nH]c(=O)c1CCC(C)C | -0.5% | 7.8% | -9.9% | i | i
Cc1cc(C)cc(NC(=S)Nc2cccc3cnccc23)c1 | 0.1% | ? | ? | i | i
CCOc1cc(/C=N/Nc2nc(N3CCCC3)nc(N3CCCC3)n2)ccc1O | 14.8% | 5.5% | 11.6µM* | i | ?
CCCN1CCN(CCNC(=O)Nc2cc(C)ccc2OC)CC1 | . | . | . | i | i
N#Cc1c(N2CCN(C(=O)c3ccco3)CC2)nc(-c2ccccc2)c2c1CCCC2 | 7.8% | 6.7% | 25.9µM* | i | 20.6µM*
O=C(COc1ccc(S(=O)(=O)N2CCOCC2)cc1)NCCN1CCOCC1 | -12.6% | -5.7% | -0.9% | i | i
COc1ccc(CC(=O)Nc2ccc(/C(C)=N\NC(=O)c3ccc(Br)o3)cc2)cc1 | -11.0% | ? | -5.8% | i | i
C[C@@H](C(=O)NCCc1c[nH]c2ccccc12)[C@H]1C[C@]1(C)[C@H](NC(=O)OCc1ccccc1)c1ccccc1 | 14.6µM* | -4.5% | 18.4µM* | 16.4µM* | i
COc1cc2c(cc1OC)C(COc1ccccc1OC)N(C(=O)COc1ccc(Cl)cc1)CC2 (stereo unspecified) | . | . | . | i | 20.6µM*
COc1ccc(-c2cc(-c3ccccc3)nc(Cl)n2)cc1OC | ? | 23.1µM* | 18.3µM* | i | i
CC(NC(=O)C1CCN(S(=O)(=O)c2ccc3c(c2)oc(=O)n3C)CC1)c1ccccc1 (stereo unspecified) | . | . | . | i | i
O=S(=O)(Nn1cnnc1)c1ccc(F)cc1 | 27.4% | 2.31µM* | 4.4% | i | i
O=C(CSc1ccc(-c2ccco2)nn1)NCc1ccccc1Cl | -5.9% | -4.9% | -4.7% | i | 20.6µM*
CCN(CC)S(=O)(=O)c1ccc(C)c(NC(=O)CSc2nc3ccc(C)cc3[nH]2)c1 | . | 4.6% | ? | i | 14.6µM*
CCC(C(=O)OC)n1nnc2sc(-c3ccccc3)cc2c1=O (stereo unspecified) | . | . | . | i | i
Cc1ccc(C)c(OCc2nnc(N)s2)c1 | 0.731µM* | ? | ? | i | i
Cc1ccc(S(=O)(=O)N2C[C@H]3C(=O)C[C@@H](c4ccccc4F)N(S(=O)(=O)c4ccc(C)cc4)[C@H]3C[C@H]2c2ccccc2)cc1 | . | . | . | i | i
COc1cc(C(=O)N2CCN(c3ccccc3)CC2)c2ccccc2n1 | 10.3µM* | ? | . | 0.581µM* | ?
CC(=O)Nc1sc2c(c1-c1nc3ccccc3s1)CN(C(C)C)CC2 | 2.59µM* | ? | ? | ? | ?
O=C(O)C(=O)/C(=C\c1cccc2ccccc12)c1ccc2ccccc2n1 | ? | 15.8µM* | -14.3% | ? | ?
O=C(/C=C/c1cc(Br)ccc1O)c1ccco1 | ? | ? | ? | ? | 16.4µM*
Cc1ccc(C(=O)N/N=C/c2ccoc2)cc1C | -5.7% | -0.7% | ? | i | ?
Cc1ccc(S(=O)(=O)C2(C(=O)NC3CCCC3)CC2)cc1 | -13.1% | 8.6% | 8.3% | i | i
COc1ccc2oc(=O)c(-c3csc(Nc4cccc(O)c4)n3)cc2c1 | ? | 23.1µM* | 25.9µM* | i | ?
